Here are results for 40 compounds from PubChem BioAssay (NCATS).

Results filed as inconclusive are left out. A number with no mark means an inactive call. Activity calls are given as the source filed them. The call rests on the fitted dose curve; in most records, active means well fitted cell-killing curve with a large enough effect; inconclusive means small, poorly fitted or top-dose-only effect, or effect the other way; inactive means no such curve, though single readings can be large or run the other way.
Potency means the concentration at half of the fitted maximal effect.

This assay can be described thus: Quantitative High-Throughput drug screen in 47 multiple myeloma cell lines against the NCATS MIPE library collection: AMO1_DSMZ cell viability assay (AID 1918927; further: nearly all actives have a fitted effect of over 30% in size). The note with it: AMO1 myeloma cells viability, CellTiter-Glo ATP luminescence, 48 h; series mostly up to 45.8 µM; viability, % of DMSO: at the top concentration. An excerpt: PI: Beverly A. Mock Ph.D.
Laboratory of Cancer Biology and Genetics,
Center for Cancer Research, National Cancer Institute,
National Institute of Health, Bethesda, Maryland
Drug resistance and disease progression are common in multiple myeloma (MM) patients, underscoring the need for new therapeutic combinations. […] We hypothesized that effective combinations would reduce MYC expression and enhance p16 activity. […] These preclinical data identify potentially useful drug combinations for evaluation in drug-resistant MM and reveal potential mechanisms of combined drug sensitivity.
Described herein is the primary MIPE qHTS used to cherrypick compounds. Validated compounds were then further tested for potential synergistic activiy.
[1] Peat TJ, Gaikwad SM, Dubois W, Gyabaah-Kessie N, Zhang S, Gorjifard S, Phyo Z, Andres M, Hughitt VK, Simpson RM, Miller MA, Girvin AT, Taylor A, Williams D, D'Antonio N, Zhang Y, Rajagopalan A, Flietner E, Wilson K, Zhang X, Shinn P, Klumpp-Thomas C, McKnight C, Itkin Z, Chen L, Kazandijian D, Zhang J, Michalowski AM, Simmons JK, Keats J, Thomas CJ, Mock BA. Drug combinations identified by high-throughput screening promote cell cycle transition and upregulate Smad pathways in myeloma. Cancer Lett. 2023 Aug 1;568:216284. doi: 10.1016/j.canlet.2023.216284. Epub 2023 Jun 24. PMID: 37356470; PMCID: PMC10408729.
SEQUENCE No. (e.g., 1, 2, 3, etc.); […] (e.g., Cells, Incubation, Reagent, etc.); VALUE and DESCRIPTION.
1; Cells; 5 uL; white, solid bottom 1536-well Greiner assay plate.
2; Compounds; 23 nL; Kalypsis pin tool (Wako USA) equipped with a 1536-well pin head to transfer to the assay plates.
3; Incubation; 48 hours; 37C incubation.
4; Reagent;5uL; CellTiter Glo (Promega).
5; Detector; 425V; Luminescence; Viewlux PerkinElmer.
NOTES (numbers refer to Sequence numbers above)
1. The cell-based screening methods employed in this study were like those previously published. Briefly, the corresponding myeloma cell lines were screened in 1,536-well plates with 500 cells, 5-uL per well for inhibition of cell viability (assessed by measuring ATP levels with CellTiterGlo).
2. NCATS MIPE 4.0 library of approved and investigational drugs were added using the Kalypsis pin tool. Wells treated with DMSO only for 100% viability and media only wells for 0% viability were used as controls.
3. The assay plates were covered and incubated for 48 hours in a 37C, 5% CO2 incubator with controlled humidity.
4. After 48 hours, CellTilter-GloTM luminescent substrate mix (Promega) reagent was added to the assay plate and plates we incubated for 5 min at room temperature.
5. Signal was measured as median relative luminescence units on a ViewLux (PerkinElmer) multiplate reader.
[1] Heske CM, Davis MI, Baumgart JT, Wilson K, Gormally MV, Chen L, Zhang X, Ceribelli M, Duveau DY, Guha R, Ferrer M, Arnaldez FI, Ji J, Tran HL, Zhang Y, Mendoza A, Helman LJ, Thomas CJ. Matrix Screen Identifies Synergistic Combination of PARP Inhibitors and Nicotinamide Phosphoribosyltransferase (NAMPT) Inhibitors in Ewing Sarcoma. Clin Cancer Res. 2017 Dec 1;23(23):7301-7311. doi: 10.1158/1078-0432.CCR-17-1121. Epub 2017 Sep 12. PMID: 28899971; PMCID: PMC6636827.
In general terms: In ATP-based viability assays light output follows the ATP content of the culture.
Turning to `CC(C)c1ccc(Cn2ccc3c4c(N)nc(NC5CC5)nc4ccc32)cc1`, the Potency is 935 nM (active).

As for `O=C(O)CO.[NH2-].[NH2-].[Pt+2]`, the “viability, % of DMSO” value was 138%.

`NC(=O)Nc1cc(-c2cccc(F)c2)sc1C(=O)N[C@H]1CCCNC1`: the Potency was 662 nM (active).

`C[C@@H](Oc1cc(-n2cnc3ccc(CN4CCN(C)CC4)cc32)sc1C(N)=O)c1ccccc1C(F)(F)F`: the Potency is 74.3 nM (active).

As for `CCNC(=O)Nc1ccc2ncc(Nc3ccc(C)cc3)nc2n1`, the Potency was 2350 nM (active).

`CN(c1ncccc1CNc1nc(Nc2ccc3c(c2)CC(=O)N3)ncc1C(F)(F)F)S(C)(=O)=O`: the Potency is 3320 nM (active).

As for `COCCn1c2c([n+](Cc3cnccn3)c1C)C(=O)c1ccccc1C2=O`, the Potency was 52.6 nM (active).

On to `CC(C)c1cc(-c2n[nH]c(=O)n2-c2ccc3c(ccn3C)c2)c(O)cc1O`, for which the Potency is 29.6 nM (active).

`C=CCn1c(=O)c2cnc(Nc3ccc(N4CCN(C)CC4)cc3)nc2n1-c1cccc(C(C)(C)O)n1`: the Potency was 590 nM (active).

As for `CCC(=C(c1ccccc1)c1ccc(OCCN(C)C)cc1)c1ccccc1`, the Potency was 18700 nM (active).

Take `Clc1cccc(-c2nnnn2Cc2cccnc2)c1Cl`: the “viability, % of DMSO” value is 98.9%.

For the compound `Nc1nc(Nc2ccc(S(N)(=O)=O)cc2)nn1C(=O)c1c(F)cccc1F`, the Potency is 2090 nM (active).

In the case of `OCCCNc1cc(-c2ccnc(Nc3cccc(Cl)c3)n2)ccn1`, the Potency is 74.3 nM (active).

For `Cc1ccc(NC(=O)C2(c3ccc4c(c3)OC(F)(F)O4)CC2)nc1-c1cccc(C(=O)O)c1`, the Potency is 52.6 nM (active).

With `C#Cc1cccc(Nc2ncnc3cc(OC)c(OCCCCCCC(=O)NO)cc23)c1`, the Potency was 52.6 nM (active).

Regarding `O=C(CCCCCCNC(=O)c1cnc(N(c2ccccc2)c2ccccc2)nc1)NO`, the Potency is 4690 nM (active).

Take `CN(C)CC(C)(C)CNc1nn2c(-c3ccccc3)nnc2cc1C1CCC1`: the Potency was 2960 nM (active).

As to `O=c1c2ccccc2nc2n1CCc1c-2[nH]c2ccccc12`, the “viability, % of DMSO” value is 88.4%.

Turning to `Cc1nc(Nc2n[nH]c3c2CN(C(=O)N[C@H](CN(C)C)c2ccccc2)C3(C)C)c2sccc2n1`, the Potency was 74.3 nM (active).

Consider `O=C(O)[C@H](Cc1c[nH]c2ccccc12)N1C(=O)c2ccccc2C1=O`, for which the “viability, % of DMSO” value is 106% [at 92.2 µM].

As to `O=C(O)C1(Cc2cccc(Nc3nccs3)n2)CCC(Oc2cccc(Cl)c2F)CC1` (stereo not given), the Potency is 235 nM (active).

Turning to `CNC(=O)c1ccc(-c2cnc3ncc(Cc4ccc5ncccc5c4)n3n2)cc1F`, the “viability, % of DMSO” value is 96.5%.

For `Cc1cc(N2CCOCC2)cc2[nH]c(-c3c(NC[C@@H](O)c4cccc(Cl)c4)cc[nH]c3=O)nc12`, the Potency is 526 nM (active).

Turning to `CC(C)c1noc(N2CCC(COc3ccc(-c4ccc(S(C)(=O)=O)cc4)nc3)CC2)n1`, the “viability, % of DMSO” value is 107%.

Regarding `C[C@@H](Oc1cc(-c2cnn(C3CCNCC3)c2)cnc1N)c1c(Cl)ccc(F)c1Cl`, the Potency was 18700 nM (active).

In the case of `Fc1cc(-c2cccc3ncc(-c4cnn(C5CCNCC5)c4)nc23)cc(F)c1CN1CCOCC1`, the Potency is 8330 nM (active).

On to `O=C1CCC[C@@H]2[C@H]3CCC[N+]4([O-])CCC[C@@H](CN12)[C@@H]34` (stereo not given in full), for which the “viability, % of DMSO” value was 110%.

For the compound `O=C(c1ccc(Nc2nccc(-c3cc4ccccc4s3)n2)cc1)N1CCC(N2CCCC2)CC1`, the Potency was 7430 nM (active).

As for `CC1(C)CC(=O)c2c(C(F)(F)F)nn(-c3ccc(C(N)=O)c(NC4CCC(OC(=O)CN)CC4)c3)c2C1` (stereo not given), the Potency was 148 nM (active).

On to `CCn1cc(-c2ccnc3[nH]c(-c4cccc(CN(C)C)c4)cc23)c(-c2ccc(NC(=O)N(C)C)cc2)n1`, for which the Potency is 5260 nM (active).

Regarding `CCN(CC)CCCCNc1ncc2cc(-c3cc(OC)cc(OC)c3)c(NC(=O)NC(C)(C)C)nc2n1`, the Potency was 26400 nM (active).

For the compound `COc1ccc(OC)c(-c2nnc3ccc(-c4ccc(OC)c(O[C@@H]5CCOC5)c4)nn23)c1`, the Potency was 26400 nM (active).

Regarding `CC[C@H](CO)Nc1nc(NCc2ccccc2)c2ncn(C(C)C)c2n1`, the Potency is 9350 nM (active).

Regarding `COC(=O)Nc1ccc(-c2nc(N3CCOCC3)c3cnn(C4CCN(Cc5cccnc5)CC4)c3n2)cc1`, the “viability, % of DMSO” value was 119%.

As for `CCCCN1CCC(CNC(=O)c2c3n(c4ccccc24)CCCO3)CC1`, the Potency is 13200 nM (active).

For the compound `COc1cc2c(cc1-c1c(C)noc1C)ncc1[nH]c(=O)n([C@H](C)c3ccccn3)c12`, the Potency was 332 nM (active).

On to `CC(C)(C)OC(=O)Nc1ccc(-c2cc(C(=O)NCCCCCCC(=O)NO)no2)cc1`, for which the Potency was 590 nM (active).

In the case of `O=C(Cc1ccc(-c2ccc(OCCN3CCOCC3)cc2)cn1)NCc1ccccc1`, the Potency was 13.2 nM (active).

As to `Cc1ccc(C(N)=O)cc1Nc1nccc(-c2cn(C(C)C)c3cnccc23)n1`, the Potency was 2640 nM (active).

`Nc1nccc(Oc2ccc(NC(=O)c3c[nH]cc(-c4ccc(F)cc4)c3=O)cc2F)c1Cl`: the Potency was 2350 nM (active).
